The full data set covers some 8,800 targets. This sample favours those with a hit. About 0.5% of all pairs of compound and target were hits. Unmarked numbers belong to inactive results.
Legend:
Experiment in all cases: log2 fold change, soluble protein after heating vs DMSO (PISA); higher = thermal stabilisation; K562 lysate, 10 uM; active = over 0.2 and 3.5 SD of the protein, either way, in both replicates (recomputed)
erlotinib = compound: C#Cc1cccc(Nc2ncnc3cc(OCCOC)c(OCCOC)cc23)c1 [erlotinib]
In short: (§1)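 Pellets of K562 cells were dounce-homogenised in PBS pH 7.4 with 1 mM MgCl2, and the crude extract was held at 1 mg/mL protein for a 30 min treatment with 10 μM compound. Aliquots were heated for 3 min over 48°C-58°C and pooled before NP-40 was added to 0.5% at 4°C. The supernatant from 21,000xg for 90 min was quantified by TMTpro 16plex LC-MS/MS with channel sums equalised. Values are reported from duplicates as log-two fold change in thermal stability relative to solvent controls.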

[1] = compound: C/C(=N\NC(=O)C1=CC(=CC=C1)S(=O)(=O)N2CCOCC2)/C3=C(C=CC(=C3)Cl)O
In short: as §1

[2] = compound: C1=CC(=CC=C1C2=NC3=C(N2)C=C(C=C3)C(=O)N)OC4=CC=C(C=C4)Cl
In short: as §1

[3] = compound: C1=CC2=C(C=CC(=C2)/C=C\3/C(=O)NC(=NCC4=CC=CS4)S3)N=C1
In short: as §1

[4] = compound: C1=CC=C(C=C1)C2=NC(=C(N2)C3=CC=NC=C3)C4=CC(=C(C=C4)Cl)O
In short: as §1

[5] = compound: C1=CC=C2C(=C1)C3=NNC4=CC=CC(=C43)C2=O
In short: as §1

[6] = compound: C1CCN(C1)C(=O)NC2=CC=CC(=C2)NC3=NC=C(C(=N3)NCCC4=CN=CN4)Br
In short: as §1

[7] = compound: C1CN(CCC1(CC2=CC=C(C=C2)Cl)N)C3=NC=NC4=C3C=CN4
In short: as §1

IRAK-1-4 Inhibitor I = compound: C1COCCN1CCN2C3=CC=CC=C3N=C2NC(=O)C4=CC(=CC=C4)[N+](=O)[O-] [IRAK-1-4 Inhibitor I]
In short: as §1

[8] = compound: CC(=O)c1cnc2ccc(-c3cc(Cl)c(O)c(Cl)c3)nc2c1N[C@H]1CC[C@H](CN(C)C)CC1
In short: as §1

ralimetinib = compound: CC(C)(C)Cn1c(N)nc2ccc(-c3[nH]c(C(C)(C)C)nc3-c3ccc(F)cc3)nc21 [ralimetinib]
In short: as §1

[9] = compound: CC(C)(O)CC(=O)NCCn1ccc2ncnc(Nc3ccc(Oc4cccc(C(F)(F)F)c4)c(Cl)c3)c21
In short: as §1

[10] = compound: CC(C)C1=C2N=C(C=C(N2N=C1)NCC3=CC=CC=C3)NCCCCCCN
In short: as §1

[11] = compound: CC1=C(C(CC(=O)N1)C2=CC=C(C=C2)C(F)(F)F)C(=O)NC3=C(C=C4C(=C3)C=NN4)F
In short: as §1

[12] = compound: CC1=C(C2=C(C=C1)C(=O)C3=CC=CC=C3N2CCCN)C
In short: as §1

[13] = compound: CC1=C(C=C(C=C1)NC(=O)C2=CC(=CC=C2)C(C)(C)C#N)NC3=CC4=C(C=C3)N=CN(C4=O)C
In short: as §1

[14] = compound: CC1=C(C=C(C=C1)NC(=O)C2=CC(=CC=C2)N(C)C)NC(=O)C3=CC=C(C=C3)O
In short: as §1

[15] = compound: CC1=CC=C(C=C1)SC2=C3C=C(SC3=CN=C2)C(=O)N
In short: as §1

[16] = compound: C1=CC2=NC=CN=C2C=C1/C=C/3\C(=O)NC(=O)S3
In short: as §1

ibrutinib = compound: C=CC(=O)N1CCC[C@@H](n2nc(-c3ccc(Oc4ccccc4)cc3)c3c(N)ncnc32)C1 [ibrutinib]
In short: as §1

UniProt O96017, sequence (O96017 whole entry, looked up): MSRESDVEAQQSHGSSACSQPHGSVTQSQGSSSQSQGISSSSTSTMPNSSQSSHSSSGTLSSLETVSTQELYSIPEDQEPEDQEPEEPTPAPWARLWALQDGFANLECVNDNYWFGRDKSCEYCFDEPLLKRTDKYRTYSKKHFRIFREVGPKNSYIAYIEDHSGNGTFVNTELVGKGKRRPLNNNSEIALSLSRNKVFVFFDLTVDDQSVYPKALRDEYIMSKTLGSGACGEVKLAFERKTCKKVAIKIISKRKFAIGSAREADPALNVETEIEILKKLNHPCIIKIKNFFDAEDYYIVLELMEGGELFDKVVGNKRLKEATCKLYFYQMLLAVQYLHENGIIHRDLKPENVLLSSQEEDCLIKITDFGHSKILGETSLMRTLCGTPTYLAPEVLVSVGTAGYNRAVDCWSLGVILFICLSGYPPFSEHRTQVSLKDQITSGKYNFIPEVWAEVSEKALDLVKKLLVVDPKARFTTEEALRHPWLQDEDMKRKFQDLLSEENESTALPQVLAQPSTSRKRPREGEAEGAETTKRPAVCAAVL
UniProt O14810, sequence (O14810 whole entry, looked up): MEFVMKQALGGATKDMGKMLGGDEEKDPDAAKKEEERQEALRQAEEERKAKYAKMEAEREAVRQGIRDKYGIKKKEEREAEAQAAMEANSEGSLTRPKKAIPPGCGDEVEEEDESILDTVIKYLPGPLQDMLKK
UniProt P30622, sequence (P30622 whole entry, looked up): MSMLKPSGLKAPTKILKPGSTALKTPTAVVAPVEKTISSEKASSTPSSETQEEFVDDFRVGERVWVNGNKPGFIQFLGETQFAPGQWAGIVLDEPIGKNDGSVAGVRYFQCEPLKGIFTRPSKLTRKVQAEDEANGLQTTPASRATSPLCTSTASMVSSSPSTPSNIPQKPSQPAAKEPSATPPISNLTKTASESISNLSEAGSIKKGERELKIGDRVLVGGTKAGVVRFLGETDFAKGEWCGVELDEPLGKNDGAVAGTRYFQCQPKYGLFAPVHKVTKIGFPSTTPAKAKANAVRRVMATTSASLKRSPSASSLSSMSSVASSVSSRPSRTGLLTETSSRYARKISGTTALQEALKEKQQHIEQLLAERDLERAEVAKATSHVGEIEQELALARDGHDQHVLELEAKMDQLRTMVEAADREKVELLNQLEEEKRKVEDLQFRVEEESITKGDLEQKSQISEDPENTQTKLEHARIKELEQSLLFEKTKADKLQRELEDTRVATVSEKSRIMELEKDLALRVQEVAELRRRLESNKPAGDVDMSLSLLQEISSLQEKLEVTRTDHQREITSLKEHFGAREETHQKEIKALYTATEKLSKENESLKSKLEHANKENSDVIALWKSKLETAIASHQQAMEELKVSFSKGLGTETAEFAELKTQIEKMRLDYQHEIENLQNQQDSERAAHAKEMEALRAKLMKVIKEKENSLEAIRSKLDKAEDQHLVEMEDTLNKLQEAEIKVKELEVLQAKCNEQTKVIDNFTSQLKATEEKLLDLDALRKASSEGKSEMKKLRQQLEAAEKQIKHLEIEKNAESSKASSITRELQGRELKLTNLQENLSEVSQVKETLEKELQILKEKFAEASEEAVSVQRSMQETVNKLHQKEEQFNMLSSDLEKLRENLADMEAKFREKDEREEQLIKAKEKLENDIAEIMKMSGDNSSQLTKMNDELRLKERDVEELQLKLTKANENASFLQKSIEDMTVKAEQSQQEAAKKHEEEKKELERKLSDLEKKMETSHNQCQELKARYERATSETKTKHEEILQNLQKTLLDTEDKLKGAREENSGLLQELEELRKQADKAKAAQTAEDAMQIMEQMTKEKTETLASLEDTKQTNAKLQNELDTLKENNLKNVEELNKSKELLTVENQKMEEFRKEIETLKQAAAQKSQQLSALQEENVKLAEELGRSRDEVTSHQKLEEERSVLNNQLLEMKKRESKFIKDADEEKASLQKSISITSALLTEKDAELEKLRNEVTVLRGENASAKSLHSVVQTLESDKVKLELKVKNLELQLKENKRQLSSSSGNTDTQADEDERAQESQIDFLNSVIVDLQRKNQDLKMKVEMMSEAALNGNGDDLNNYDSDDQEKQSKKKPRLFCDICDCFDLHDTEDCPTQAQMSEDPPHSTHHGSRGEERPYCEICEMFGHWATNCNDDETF
UniProt P48729, sequence (P48729 whole entry, looked up): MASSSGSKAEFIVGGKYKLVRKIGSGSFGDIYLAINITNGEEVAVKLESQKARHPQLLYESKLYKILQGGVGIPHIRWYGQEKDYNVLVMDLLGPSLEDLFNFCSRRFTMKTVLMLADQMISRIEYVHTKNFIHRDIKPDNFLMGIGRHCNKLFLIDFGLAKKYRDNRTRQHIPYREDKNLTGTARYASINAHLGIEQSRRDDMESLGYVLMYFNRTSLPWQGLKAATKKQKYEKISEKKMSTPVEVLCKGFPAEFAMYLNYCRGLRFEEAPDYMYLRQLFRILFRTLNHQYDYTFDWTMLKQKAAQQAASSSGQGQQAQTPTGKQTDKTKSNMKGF
UniProt Q15398, sequence (Q15398 whole entry, looked up): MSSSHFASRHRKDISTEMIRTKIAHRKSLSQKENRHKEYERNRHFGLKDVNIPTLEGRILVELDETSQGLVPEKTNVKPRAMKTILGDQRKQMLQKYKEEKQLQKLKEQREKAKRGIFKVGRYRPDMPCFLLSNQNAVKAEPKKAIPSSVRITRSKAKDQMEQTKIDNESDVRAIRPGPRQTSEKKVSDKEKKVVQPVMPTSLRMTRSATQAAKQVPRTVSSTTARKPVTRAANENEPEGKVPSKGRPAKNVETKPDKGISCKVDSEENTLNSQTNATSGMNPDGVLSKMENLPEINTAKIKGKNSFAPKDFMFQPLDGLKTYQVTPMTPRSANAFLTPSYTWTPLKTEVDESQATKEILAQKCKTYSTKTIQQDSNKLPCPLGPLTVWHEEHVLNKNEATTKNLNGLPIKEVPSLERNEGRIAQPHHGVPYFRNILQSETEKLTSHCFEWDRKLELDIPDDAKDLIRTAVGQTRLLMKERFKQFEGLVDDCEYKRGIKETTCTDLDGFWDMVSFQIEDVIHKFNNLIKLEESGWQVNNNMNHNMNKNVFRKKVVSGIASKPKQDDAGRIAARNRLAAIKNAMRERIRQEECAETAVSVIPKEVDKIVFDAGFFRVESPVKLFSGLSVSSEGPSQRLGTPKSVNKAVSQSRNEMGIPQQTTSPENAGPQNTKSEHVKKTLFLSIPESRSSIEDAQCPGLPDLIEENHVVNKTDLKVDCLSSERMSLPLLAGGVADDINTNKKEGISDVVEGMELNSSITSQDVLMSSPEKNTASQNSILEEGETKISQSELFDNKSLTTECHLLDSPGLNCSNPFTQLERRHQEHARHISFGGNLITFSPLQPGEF
UniProt Q9BSY9, sequence (Q9BSY9 whole entry, looked up): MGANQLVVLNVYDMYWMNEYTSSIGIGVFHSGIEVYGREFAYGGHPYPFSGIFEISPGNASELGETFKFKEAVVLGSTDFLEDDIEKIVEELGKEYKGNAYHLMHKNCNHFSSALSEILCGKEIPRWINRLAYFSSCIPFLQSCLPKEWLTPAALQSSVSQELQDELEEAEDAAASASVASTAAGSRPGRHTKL
UniProt Q8WXC6, sequence (Q8WXC6 whole entry, looked up): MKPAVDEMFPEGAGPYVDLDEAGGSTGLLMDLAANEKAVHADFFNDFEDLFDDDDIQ
UniProt Q5D0E6, sequence (Q5D0E6 whole entry, looked up): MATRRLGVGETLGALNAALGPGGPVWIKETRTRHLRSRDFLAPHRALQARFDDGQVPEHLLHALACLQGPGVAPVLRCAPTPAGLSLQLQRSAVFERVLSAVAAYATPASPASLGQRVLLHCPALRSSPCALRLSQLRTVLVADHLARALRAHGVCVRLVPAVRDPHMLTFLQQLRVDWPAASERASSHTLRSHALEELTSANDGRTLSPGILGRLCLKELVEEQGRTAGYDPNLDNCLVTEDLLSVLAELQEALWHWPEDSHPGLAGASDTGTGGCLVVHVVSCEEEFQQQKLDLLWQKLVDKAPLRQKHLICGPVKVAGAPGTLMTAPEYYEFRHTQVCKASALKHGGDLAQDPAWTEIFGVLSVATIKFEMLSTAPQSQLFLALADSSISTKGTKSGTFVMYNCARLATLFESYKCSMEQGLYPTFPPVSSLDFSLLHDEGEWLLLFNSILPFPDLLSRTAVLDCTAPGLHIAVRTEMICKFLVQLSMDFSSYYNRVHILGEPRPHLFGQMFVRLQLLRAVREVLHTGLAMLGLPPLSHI
UniProt Q6UX07, sequence (Q6UX07 whole entry, looked up): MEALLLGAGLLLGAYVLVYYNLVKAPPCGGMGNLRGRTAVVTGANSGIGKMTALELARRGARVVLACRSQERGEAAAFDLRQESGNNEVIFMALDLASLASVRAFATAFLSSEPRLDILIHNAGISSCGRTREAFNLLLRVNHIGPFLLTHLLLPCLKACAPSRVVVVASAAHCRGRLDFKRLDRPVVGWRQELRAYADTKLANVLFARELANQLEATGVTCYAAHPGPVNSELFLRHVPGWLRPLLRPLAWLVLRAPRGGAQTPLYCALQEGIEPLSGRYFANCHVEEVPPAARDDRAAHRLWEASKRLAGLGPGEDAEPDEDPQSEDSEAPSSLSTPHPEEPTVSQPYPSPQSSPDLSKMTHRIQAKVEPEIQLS
UniProt Q07973, sequence (Q07973 whole entry, looked up): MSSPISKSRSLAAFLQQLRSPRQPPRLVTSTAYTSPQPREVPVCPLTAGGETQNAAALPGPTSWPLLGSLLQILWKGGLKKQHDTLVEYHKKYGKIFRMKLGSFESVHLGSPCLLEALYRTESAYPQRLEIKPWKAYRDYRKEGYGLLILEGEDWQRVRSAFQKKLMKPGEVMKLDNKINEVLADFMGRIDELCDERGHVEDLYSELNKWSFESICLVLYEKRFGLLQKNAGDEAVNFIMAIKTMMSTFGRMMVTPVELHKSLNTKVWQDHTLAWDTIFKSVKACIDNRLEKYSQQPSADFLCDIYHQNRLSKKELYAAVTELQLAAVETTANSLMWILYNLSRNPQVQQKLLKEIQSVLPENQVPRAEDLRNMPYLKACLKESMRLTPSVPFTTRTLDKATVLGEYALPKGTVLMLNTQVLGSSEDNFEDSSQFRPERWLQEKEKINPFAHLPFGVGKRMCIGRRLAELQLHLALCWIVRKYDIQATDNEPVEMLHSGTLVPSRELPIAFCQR

Target	log2 fold change (erlotinib)	log2 fold change [1]	log2 fold change [2]	log2 fold change [3]	log2 fold change [4]	log2 fold change [5]	log2 fold change [6]	log2 fold change [7]	log2 fold change (IRAK-1-4 Inhibitor I)	log2 fold change [8]	log2 fold change (ralimetinib)	log2 fold change [9]	log2 fold change [10]	log2 fold change [11]	log2 fold change [12]	log2 fold change [13]	log2 fold change [14]	log2 fold change [15]	log2 fold change [16]	log2 fold change (ibrutinib)
CHFR (UniProt Q96EP1)	-0.011	0.179	0.066	-0.068	-0.027	0.257	-0.023	-0.013	-0.011	0.158	0.007	-0.049	-0.047	0.003	-0.06	-0.021	0.031	0.102	–	–
CYP24A1 (UniProt Q07973)	0.015	0.058	0.148	-0.09	-0.008	-0.135	-0.05	-0.011	0.07	-0.036	-0.03	-0.159	0.019	-0.05	-0.051	0.183	0.007	-0.067	-0.083	0.01
CXCL14 (UniProt O95715)	–	0.119	–	-0.094	–	-0.268	-0.444	0.119	–	–	–	–	–	–	–	–	–	–	-0.09	-0.012
DALRD3 (UniProt Q5D0E6)	0.034	0.152	0.05	-0.413	–	0.021	0.031	-0.068	–	0.028	–	–	-0.024	–	–	–	–	0.037	–	–
CSRP2 (UniProt Q16527)	–	–	–	–	–	–	0.043	-0.003	–	–	–	–	–	–	–	0.271	–	–	-0.097	0.054
DAPK1 isoform 3 (UniProt P53355)	-0.015	-0.17	-0.306	-0.274	0.061	0.181	–	–	0.008	0.35	0.041	0	-0.077	0.138	0.017	-0.151	-0.026	-0.094	–	–
CNK3/IPCEF1 isoform 2 (UniProt G9CGD6)	0.065	-0.008	0.038	-0.082	-0.051	0.053	0.014	-0.048	0.105	–	0.215	-0.138	-0.096	–	0.075	–	0	–	–	–
CYP4V2 (UniProt Q6ZWL3)	-0.07	–	0.014	–	0.099	–	–	–	0.074	0.129	0.058	-0.095	-0.004	–	-0.022	0.02	0.015	0.015	0.126	0.157
DNM2 isoform 4 (UniProt P50570)	0.099	–	0.107	–	0.072	–	-0.11	-0.011	0.133	-0.018	0.011	-0.027	-0.143	-0.07	0.075	-0.08	0.047	0.058	–	–
DHRS13 (UniProt Q6UX07)	0.227	–	-0.074	–	0.133	–	–	–	-0.162	-0.003	0.094	-0.111	-0.073	0.082	-0.292	0.03	-0.009	0.111	-0.142	-0.106
CSNK1A1 isoform 3 (UniProt P48729)	–	–	–	–	-0.006	–	–	–	0.088	–	0.13	0.253	–	–	-0.061	–	0.143	–	–	–
DESI2 (UniProt Q9BSY9)	–	0.195	–	-0.043	–	0.119	0.002	0.067	–	–	–	–	–	–	–	–	–	–	–	–
CSNK1G3 isoform 4 (UniProt Q9Y6M4)	–	–	–	–	–	–	–	–	–	0.235	–	–	–	–	–	–	–	-0.142	–	–
CPLX1 (UniProt O14810)	–	-0.059	–	0.062	0.012	0.114	0.012	-0.048	0.027	-0.071	0.079	-0.139	–	–	0.874 (active)	–	0.037	0.119	–	–
CSNK2A1, A0A2R8Y4D6	–	–	–	–	–	–	–	–	–	0.172	–	–	–	–	–	–	–	-0.292	–	–
CLIP1 isoform 2 (UniProt P30622)	-0.067	–	0.056	–	-0.055	–	0.023	0.023	0.026	0.05	-0.002	-0.04	-0.054	0.017	-0.025	0.053	0.021	-0.088	-0.082	–
COL12A1 (UniProt Q99715)	-0.016	-0.009	0.01	-0.008	–	-0.053	0.059	0.065	–	0.72	–	–	0.024	–	-0.224	1.57 (active)	–	0.005	–	–
COL6A3 (UniProt P12111)	-0.101	–	0.14	–	-0.108	–	–	–	-0.071	–	0.174	-0.132	0.047	-0.066	-0.099	-0.021	-0.54 (active)	–	-0.232	-0.087
CLASP2 (UniProt O75122)	–	-0.114	–	0.12	-0.044	-0.059	0	0.023	-0.017	-0.048	0.075	0.069	–	0.044	–	-0.098	0.001	-0.028	-0.225	–
CRLS1 (UniProt Q9UJA2)	0.074	–	-0.085	–	0.056	–	–	–	-0.021	-0.008	0.079	-0.027	-0.102	-0.049	–	0.066	0.058	0.048	0.087	-0.023
CSDE1 isoform 3 (UniProt O75534)	–	–	–	–	0.027	–	–	–	-0.011	-0.331	0.047	0.019	–	-0.112	–	-0.009	-0.137	0.031	0.13	0.051
CHEK2 (UniProt O96017)	-0.042	-0.006	–	0.05	0.018	0.148	0.11	-0.035	-0.031	-0.043	-0.011	0.081	0.211	0.013	-0.002	-0.041	0.073	0.013	0.053	0.04
DLGAP5 isoform 3 (UniProt Q15398)	–	–	–	–	–	–	–	–	–	–	–	–	–	–	0.233	–	–	–	-0.009	-0.076
DAZAP1 (UniProt K7EQ02)	–	–	–	–	–	–	–	–	–	–	–	–	–	0.033	–	–	–	–	–	–
CHMP4A (UniProt H0YIN6)	–	–	–	–	-0.055	–	–	–	0.142	-0.203	-0.253	-0.354	–	–	-0.055	0.33	0.15	-0.159	0.06	-0.077
DDR1 isoform 5 (UniProt Q08345)	–	–	–	–	0.04	–	-0.011	-0.016	0.097	–	0.205	0.021	–	-0.117	-0.099	0.38	0.117	–	0.044	0
COPS9 (UniProt Q8WXC6)	-0.01	–	-0.362	–	0.081	–	–	–	-0.371	-0.059	0.146	-0.213	0.173	–	–	–	0.172	-0.184	–	–
